{"source": "PubChem BioAssay (NCI)", "note": "Compounds without any hit were thinned out: in the full panel of roughly 83,000, 20% have a hit.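 The endpoint reported here, percent growth, reads 100 for growth as untreated, 0 for no net growth and -100 for all cells dead.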 A number with no mark means an inactive call. Calls of active or inactive are those of the source. How the source made its calls: active means growth percent below 10; inactive means the rest."}
{"tested_on": "HS 578T breast", "experiment": "NCI-60 one-dose screen, 48 h (100 = growth as untreated, 0 = no growth, -100 = all killed)", "details": "10 µM unless noted"}
{"smiles": "Clc1ccc(/C=C/c2nc(Nc3ccc(Cl)cc3)c3ccccc3n2)cc1", "growth": "103%"}
{"smiles": "C=C1C(=O)O[C@H]2[C@H]1CC/C(COC(=O)/C=C\\C(=O)NCc1ccc(Cn3c(=O)sn(CCCC)c3=O)cc1)=C\\CC[C@@]1(C)O[C@@H]21", "growth": "-20.4% (active)"}
{"smiles": "C=C1C(=O)O[C@H]2[C@H]1CC/C(C(=O)NCCCCCCCCNC(=O)/C1=C/CC[C@@]3(C)O[C@H]3[C@H]3OC(=O)C(=C)[C@@H]3CC1)=C\\CC[C@@]1(C)O[C@@H]21", "growth": "90.5%"}
{"smiles": "Cc1nc(Nc2ccc(N)cc2)c2ccccc2n1", "growth": "104%"}
{"smiles": "OC(COc1cccc2ccccc12)CN1CCN(c2ccccc2)CC1", "note": "(stereo not drawn)", "growth": "107%"}
{"smiles": "C=C1C(=O)O[C@H]2[C@H]1CC/C(COC(=O)/C=C\\C(=O)NCc1ccc(Cn3c(=O)sn(-c4ccc(OC)cc4)c3=O)cc1)=C\\CC[C@@]1(C)O[C@@H]21", "growth": "-21.3% (active)"}
{"smiles": "CC(C)(C)OC(=O)N1Cc2cc3ccccc3nc2C1CO", "note": "(stereo not drawn)", "growth": "102%"}
{"smiles": "NC(=Nc1ccc(N)cc1)C(N)=Nc1ccc(N)cc1", "growth": "114%"}
{"smiles": "Clc1ccc(-c2nc(NCCc3ccccc3)nc3c(NCCc4ccccc4)cnn23)cc1", "growth": "76.6%"}
{"smiles": "C=C1C(=O)O[C@H]2[C@H]1CC/C(COC(=O)/C=C\\C(=O)NCc1ccc(Cn3c(=O)sn(-c4ccc(Cl)cc4)c3=O)cc1)=C\\CC[C@@]1(C)O[C@@H]21", "growth": "-18.2% (active)"}
{"smiles": "CC(=O)Nc1ccc(C(=O)/C=C/c2ccccc2)cc1", "growth": "98.8%"}
{"smiles": "COc1ccc(-n2nnc(C(=O)NCCc3c[nH]c4ccc(F)cc34)c2C)cc1", "growth": "96.5%"}
{"smiles": "O=[N+]([O-])c1ccc(-c2cc3c(Nc4ccc(Sc5nc6ccccc6s5)c(Cl)c4)ncnc3s2)cc1", "growth": "87.8%"}
{"smiles": "OCCCCc1nccc2c1[nH]c1ccccc12", "growth": "106%"}
{"smiles": "CCOC(=O)c1sc(-c2ccc(OS(=O)(=O)c3ccc(C(C)(C)C)cc3)c(C=O)c2)nc1C", "growth": "52.9%"}
{"smiles": "CCOC(=O)C1=C(C)NC(SCc2nnc(-c3ccc(Cl)cc3)o2)=NC1c1ccc(Cl)cc1Cl", "note": "(stereo not drawn)", "growth": "67.1%"}
{"smiles": "CCN(CC)CCOc1ccc(/C(=C(\\C)c2ccc(OC)c(F)c2)c2ccc(Cl)cc2)cc1", "growth": "70%"}
{"smiles": "O=C1/C(=C/c2ccccc2[N+](=O)[O-])COc2ccc(O)c(O)c21", "growth": "-0.42% (active)"}
{"smiles": "O=C(O)c1ccc(CO)o1", "growth": "106%"}
{"smiles": "Cn1ccnc1C(=O)/C=C/c1ccc(C(=O)Nc2ccc(S(F)(F)(F)(F)F)cc2)cc1", "growth": "23.5%"}
{"smiles": "COc1ccc(/C=C2\\COc3ccc(O)cc3C2=O)cc1OC", "growth": "80.4%"}
{"smiles": "O=C(Nc1ccccc1)c1sc(-c2cccc(C(F)(F)F)c2)cc1O", "growth": "63.8%"}
{"smiles": "COc1ccc(/C(C)=C(\\c2ccc(Cl)cc2)c2ccc(OCCCN(C)C)cc2)cc1F", "growth": "56.3%"}
{"smiles": "COc1ccc(Cn2cnc3cc(C(=O)Nc4cccc5ccccc45)ccc32)c(OC)c1", "growth": "29.8% [30 µM]"}
{"smiles": "COc1ccc(-n2sc(=O)n(Cc3ccc(COC(=O)C(C)c4ccc(CC(C)C)cc4)cc3)c2=O)cc1", "note": "(stereo not drawn)", "growth": "77.8%"}
{"smiles": "CC(C)(C)N1CC(OC(N)=O)C1", "growth": "116%"}
{"smiles": "O=C1NCC(=O)N(Cc2ccco2)[C@H]1Cc1ccccc1", "growth": "89%"}
{"smiles": "Cc1cc(C(c2ccccc2)c2ccccc2)ccc1NS(=O)(=O)c1ccccc1", "growth": "89.8%"}
{"smiles": "c1ccc2[nH]c(SSc3nc4ncncc4[nH]3)nc2c1", "growth": "59.7%"}
{"smiles": "O[C@H]1CO[C@H]2[C@@H]1OC[C@@H]2Oc1ccc(Nc2ccnc(Nc3ccc(O[C@H]4CO[C@H]5[C@@H]4OC[C@@H]5O)c(Cl)c3)n2)cc1Cl", "growth": "-2.86% (active)"}
{"smiles": "CCOC(=O)c1cnn2c(-c3ccc(Cl)cc3)nc(NCc3ccccc3)nc12", "growth": "79.5%"}
{"smiles": "COc1ccc(/C(C)=C(\\c2ccc(Cl)cc2)c2ccc(OCCN3CCCCC3)cc2)cc1F", "growth": "35%"}
{"smiles": "Cn1cc(-c2ccc3nc(-c4ccc(CC(=O)Nc5cc(C(C)(C)C)no5)cc4)cnc3c2)cn1", "growth": "21.9% [30 µM]"}
{"smiles": "Nc1ccc(-c2cc3c(Nc4ccc(OCc5cccc(F)c5)c(Cl)c4)ncnc3s2)cc1", "growth": "77%"}
{"smiles": "CC(C)OC(=O)NNC(=O)c1ccncc1", "growth": "106%"}
{"smiles": "CCOC(=O)N1CCc2c(sc3c2C(=O)N[C@H](c2ccc(OC)cc2)N3)C1", "growth": "98.7%"}
{"smiles": "O=[N+]([O-])c1ccc(-c2cc3c(Nc4ccc(OCc5cccc(Cl)c5)c(Cl)c4)ncnc3s2)cc1", "growth": "82.1%"}
{"smiles": "CCOC(=O)c1ccc(NC(=O)CCCN(CC)CC)cc1", "growth": "119%"}
{"smiles": "Nc1ccn(C2OC(F)(CO)C(O)C2F)c(=O)n1", "note": "(stereo not drawn)", "growth": "78.8%"}
{"tested_on": "NCI/ADR-RES ovarian", "experiment": "NCI-60 one-dose screen, 48 h (100 = growth as untreated, 0 = no growth, -100 = all killed)", "details": "10 µM unless noted"}
{"smiles": "Clc1ccc(/C=C/c2nc(Nc3ccc(Cl)cc3)c3ccccc3n2)cc1", "growth": "103%"}
{"smiles": "C=C1C(=O)O[C@H]2[C@H]1CC/C(COC(=O)/C=C\\C(=O)NCc1ccc(Cn3c(=O)sn(CCCC)c3=O)cc1)=C\\CC[C@@]1(C)O[C@@H]21", "growth": "-9.25% (active)"}
{"smiles": "C=C1C(=O)O[C@H]2[C@H]1CC/C(C(=O)NCCCCCCCCNC(=O)/C1=C/CC[C@@]3(C)O[C@H]3[C@H]3OC(=O)C(=C)[C@@H]3CC1)=C\\CC[C@@]1(C)O[C@@H]21", "growth": "103%"}
{"smiles": "Cc1nc(Nc2ccc(N)cc2)c2ccccc2n1", "growth": "93.6%"}
{"smiles": "OC(COc1cccc2ccccc12)CN1CCN(c2ccccc2)CC1", "note": "(stereo not drawn)", "growth": "98%"}
{"smiles": "C=C1C(=O)O[C@H]2[C@H]1CC/C(COC(=O)/C=C\\C(=O)NCc1ccc(Cn3c(=O)sn(-c4ccc(OC)cc4)c3=O)cc1)=C\\CC[C@@]1(C)O[C@@H]21", "growth": "-16% (active)"}
{"smiles": "CC(C)(C)OC(=O)N1Cc2cc3ccccc3nc2C1CO", "note": "(stereo not drawn)", "growth": "106%"}
{"smiles": "NC(=Nc1ccc(N)cc1)C(N)=Nc1ccc(N)cc1", "growth": "99.6%"}
{"smiles": "Clc1ccc(-c2nc(NCCc3ccccc3)nc3c(NCCc4ccccc4)cnn23)cc1", "growth": "74.5%"}
{"smiles": "C=C1C(=O)O[C@H]2[C@H]1CC/C(COC(=O)/C=C\\C(=O)NCc1ccc(Cn3c(=O)sn(-c4ccc(Cl)cc4)c3=O)cc1)=C\\CC[C@@]1(C)O[C@@H]21", "growth": "-6.62% (active)"}
{"smiles": "CC(=O)Nc1ccc(C(=O)/C=C/c2ccccc2)cc1", "growth": "94.2%"}
{"smiles": "COc1ccc(-n2nnc(C(=O)NCCc3c[nH]c4ccc(F)cc34)c2C)cc1", "growth": "106%"}
{"smiles": "O=[N+]([O-])c1ccc(-c2cc3c(Nc4ccc(Sc5nc6ccccc6s5)c(Cl)c4)ncnc3s2)cc1", "growth": "60.3%"}
{"smiles": "OCCCCc1nccc2c1[nH]c1ccccc12", "growth": "108%"}
{"smiles": "CCOC(=O)c1sc(-c2ccc(OS(=O)(=O)c3ccc(C(C)(C)C)cc3)c(C=O)c2)nc1C", "growth": "32.4%"}
{"smiles": "CCOC(=O)C1=C(C)NC(SCc2nnc(-c3ccc(Cl)cc3)o2)=NC1c1ccc(Cl)cc1Cl", "note": "(stereo not drawn)", "growth": "54.6%"}
{"smiles": "CCN(CC)CCOc1ccc(/C(=C(\\C)c2ccc(OC)c(F)c2)c2ccc(Cl)cc2)cc1", "growth": "82.3%"}
{"smiles": "O=C1/C(=C/c2ccccc2[N+](=O)[O-])COc2ccc(O)c(O)c21", "growth": "5.96% (active)"}
{"smiles": "O=C(O)c1ccc(CO)o1", "growth": "116%"}
{"smiles": "Cn1ccnc1C(=O)/C=C/c1ccc(C(=O)Nc2ccc(S(F)(F)(F)(F)F)cc2)cc1", "growth": "5.47% (active)"}
{"smiles": "COc1ccc(/C=C2\\COc3ccc(O)cc3C2=O)cc1OC", "growth": "98.4%"}
{"smiles": "O=C(Nc1ccccc1)c1sc(-c2cccc(C(F)(F)F)c2)cc1O", "growth": "83.2%"}
{"smiles": "COc1ccc(/C(C)=C(\\c2ccc(Cl)cc2)c2ccc(OCCCN(C)C)cc2)cc1F", "growth": "77.1%"}
{"smiles": "COc1ccc(Cn2cnc3cc(C(=O)Nc4cccc5ccccc45)ccc32)c(OC)c1", "growth": "3.4% [30 µM] (active)"}
{"smiles": "COc1ccc(-n2sc(=O)n(Cc3ccc(COC(=O)C(C)c4ccc(CC(C)C)cc4)cc3)c2=O)cc1", "note": "(stereo not drawn)", "growth": "76.7%"}
{"smiles": "CC(C)(C)N1CC(OC(N)=O)C1", "growth": "117%"}
{"smiles": "O=C1NCC(=O)N(Cc2ccco2)[C@H]1Cc1ccccc1", "growth": "104%"}
{"smiles": "Cc1cc(C(c2ccccc2)c2ccccc2)ccc1NS(=O)(=O)c1ccccc1", "growth": "82.8%"}
{"smiles": "c1ccc2[nH]c(SSc3nc4ncncc4[nH]3)nc2c1", "growth": "26.2%"}
{"smiles": "O[C@H]1CO[C@H]2[C@@H]1OC[C@@H]2Oc1ccc(Nc2ccnc(Nc3ccc(O[C@H]4CO[C@H]5[C@@H]4OC[C@@H]5O)c(Cl)c3)n2)cc1Cl", "growth": "74.1%"}
{"smiles": "CCOC(=O)c1cnn2c(-c3ccc(Cl)cc3)nc(NCc3ccccc3)nc12", "growth": "26.3%"}
{"smiles": "COc1ccc(/C(C)=C(\\c2ccc(Cl)cc2)c2ccc(OCCN3CCCCC3)cc2)cc1F", "growth": "63%"}
{"smiles": "Cn1cc(-c2ccc3nc(-c4ccc(CC(=O)Nc5cc(C(C)(C)C)no5)cc4)cnc3c2)cn1", "growth": "19.8% [30 µM]"}
{"smiles": "Nc1ccc(-c2cc3c(Nc4ccc(OCc5cccc(F)c5)c(Cl)c4)ncnc3s2)cc1", "growth": "50.4%"}
{"smiles": "CC(C)OC(=O)NNC(=O)c1ccncc1", "growth": "109%"}
{"smiles": "CCOC(=O)N1CCc2c(sc3c2C(=O)N[C@H](c2ccc(OC)cc2)N3)C1", "growth": "102%"}
{"smiles": "O=[N+]([O-])c1ccc(-c2cc3c(Nc4ccc(OCc5cccc(Cl)c5)c(Cl)c4)ncnc3s2)cc1", "growth": "68.1%"}
{"smiles": "CCOC(=O)c1ccc(NC(=O)CCCN(CC)CC)cc1", "growth": "99%"}
{"smiles": "Nc1ccn(C2OC(F)(CO)C(O)C2F)c(=O)n1", "note": "(stereo not drawn)", "growth": "18.4%"}
